Measurements taken from the supplement of paper PMC11417369.
Over roughly 25,000 sequences, “ln(normalized median fluorescence intensity)” has its median near 6.7; the highest 2% begin near 10. This is one part of a sample in which the highest values are shown more often than they occur.

Each sequence was assayed on PfHDP1 homeodomain (GST-tagged) (assay: gcPBM binding intensity (ln(normalized median fluorescence intensity)); higher = stronger DNA binding).
Summary of the method: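 Binding of GST-tagged P. falciparum DNA-binding domains, expressed in E. coli and used at about 25 μg on average, was carried out for 1 h in 1× PBS containing 1% milk, 0.2 mg/ml BSA, 0.5% salmon testes DNA and 0.03% Triton X-100. The target was an Agilent 4 × 180k array of primer-extended double-stranded 36-bp intergenic genomic probes plus negative controls, read with Alexa488 anti-GST antibody at 488 nm. Binding intensity is the highest Masliner-normalised natural-log median intensity across replicate spots of either probe orientation.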
In the case of “ATTAATAATGAGTTATGTACATACATATTTTAAGAT [XGTACX_site7543]”, the “gcPBM binding intensity (ln)” value is reported as 6.75.
For “GAGAAATGGAGACACACACACATATTATATATATAT [CACACA_site1532]”, the “gcPBM binding intensity (ln)” value was 8.68.
In the case of “ATAATGTATATTATTGCACACATATATAAAATTATG [CACACA_site8280]”, the “gcPBM binding intensity (ln)” value is reported as 10.5.
“GATAAATGTATATATGCATGCACATATATTTATACA [TGCATGCA_site748]” was tested, and the “gcPBM binding intensity (ln)” value was 8.96.
In the case of “ATGAGTGCACAAATATATATATATATATATATATAT [CACACA_negctrl_site404]”, the “gcPBM binding intensity (ln)” value is reported as 10.7.
“TTTGTAGTTTGCACATGTACACATTTCAAAATAAAG [XGTACX_site7568]” was tested, and the “gcPBM binding intensity (ln)” value was 10.7.
In the case of “TCCTTATATTTGCACACACACACAAGAAAATGAAAA [CACACA_site6613]”, the “gcPBM binding intensity (ln)” value is reported as 11.
“CATATTTTGTGAAAAAGTACATATATATATATATAT [XGTACX_site6295]” was tested, and the “gcPBM binding intensity (ln)” value was 9.38.
With “AATGTTAAACTATGATGTACGGTTAAAAATATAATT [XGTACX_site893]” the “gcPBM binding intensity (ln)” value was 6.43.
In the case of “AAAATTTAATATAATGCACACATAAAAAAAAAAAAA [CACACA_site7923]”, the “gcPBM binding intensity (ln)” value is reported as 10.4.
For ATTCATTTACCAATGGTGCAATATATTTTTATAATG, the “gcPBM binding intensity (ln)” value was 10.3.
In the case of “ATAGAAATATTATATTGTACGAACAGTTATTAACAA [XGTACX_site2137]”, the “gcPBM binding intensity (ln)” value is reported as 6.56.
For “CACACGCACGGACACACACACATATAAAATCTATAT [CACACA_site6428]”, the “gcPBM binding intensity (ln)” value was 7.73.
“ATATGGATTATACATACATGCATACATACATACATA [TGCATGCA_site475]” was tested, and the “gcPBM binding intensity (ln)” value was 6.58.
For “CCCTCCCCATGTTTAGTGCAAAAATATTTGAAATTG [GTGCAC_site9873]”, the “gcPBM binding intensity (ln)” value was 10.
With “ATATCAACTGAATTGTATAGGCGATAAAAGAAAAAA [CACACA_negctrl_site1334]” the “gcPBM binding intensity (ln)” value was 6.58.
For “AAATATCTACATATTTGTACATATTTATACATATTT [XGTACX_site6300]”, the “gcPBM binding intensity (ln)” value was 6.12.
In the case of “ATATATAATTTTTACACACGCAATAAATATATATAT [CACACA_site4283]”, the “gcPBM binding intensity (ln)” value is reported as 7.7.
With “CAGATAAGATTTTGTGGTACTATTTATTAAATTAGA [XGTACX_site2644]” the “gcPBM binding intensity (ln)” value was 6.06.
“TATTATAATTTTATATGTACACATATATAAATATAT [XGTACX_site4054]” was tested, and the “gcPBM binding intensity (ln)” value was 6.29.
With “AGCACATAAATAATTAAACACACATTGTTCTAGACA [CACACA_site8746]” the “gcPBM binding intensity (ln)” value was 6.3.
“ATATTTTACAAATGCACACATAATTTTTTTTTTTTT [CACACA_site2763]” was tested, and the “gcPBM binding intensity (ln)” value was 10.5.
With “ATATAATATTTATATGCACACTTTTCTATATATAAG [CACACA_site6100]” the “gcPBM binding intensity (ln)” value was 8.84.
In the case of “GTGTGCAAAAATTGTTGTACATTATATATAAAAAAA [XGTACX_site3246]”, the “gcPBM binding intensity (ln)” value is reported as 10.6.
For “CATATATATCGTAATGCACACATGTAATTTCATAAT [CACACA_site811]”, the “gcPBM binding intensity (ln)” value was 10.7.
“CCTTGTCTTTTTTTTTTTTTTTTTTCTTCTTATTTT [GTGCAC_negctrl_site523]” was tested, and the “gcPBM binding intensity (ln)” value was 6.24.
In the case of TTTTTAATTTTGTGGGTGCTTTCGTGTTATTATATA, the “gcPBM binding intensity (ln)” value is reported as 7.23.
“TTTTTCCCCCTTTTTTTGATTTTTATCTTAATTCTA [TGCATGCA_negctrl_site287]” was tested, and the “gcPBM binding intensity (ln)” value was 5.85.
In the case of “TAATGAAGCTTATGCACACGTTCATTATTTATATTA [CACACA_site3219]”, the “gcPBM binding intensity (ln)” value is reported as 10.4.
In the case of “TTGTACATCTTTTGCACACGTAATGTTATTATAATA [CACACA_site1258]”, the “gcPBM binding intensity (ln)” value is reported as 10.7.
With “ATTGTGCACTTATATGCACACATTTTAGTTTTTTTT [CACACA_site2028]” the “gcPBM binding intensity (ln)” value was 11.5.
“TGGGCACCCATATACACACACAAATACAATGATAAA [CACACA_site4762]” was tested, and the “gcPBM binding intensity (ln)” value was 6.48.
In the case of “CCTTTTTTTTTTTTATGTACTAAAATAAAATTAGAA [XGTACX_site5956]”, the “gcPBM binding intensity (ln)” value is reported as 6.14.
For “ACGCACGAAATAAATACATGCATATTGTAAAAATTA [TGCATGCA_site310]”, the “gcPBM binding intensity (ln)” value was 8.99.
“CTCTTGTCATTTTGCACACACACATGTATAGGTTAT [CACACA_site3057]” was tested, and the “gcPBM binding intensity (ln)” value was 11.1.
“AAAAAAAAAGTATATATATATTTAAGGAATTCTCTC [GTGCAC_negctrl_site454]” was tested, and the “gcPBM binding intensity (ln)” value was 6.33.
For “TATTTGAAAGCCAATTGTACTTTAGTTTTTGAAACA [XGTACX_site5542]”, the “gcPBM binding intensity (ln)” value was 5.98.
For “ATTTTTTAAAAAGTAACACACACTCTTATATATAAT [CACACA_site9206]”, the “gcPBM binding intensity (ln)” value was 6.64.
“TGTGCACATAATTAGTGTACATTTTTTATTTAGACA [XGTACX_site317]” was tested, and the “gcPBM binding intensity (ln)” value was 10.1.
For “TTTTAAAAAAATATAATACACACCAAAAATATGCAC [CACACA_site2131]”, the “gcPBM binding intensity (ln)” value was 7.15.
“ATATATTATATAATATGTACATAATAAAATTTAAAT [XGTACX_site1900]” was tested, and the “gcPBM binding intensity (ln)” value was 6.79.
In the case of “ATATTTATAAATTGCACACAAATAATAACATTATAT [CACACA_site5322]”, the “gcPBM binding intensity (ln)” value is reported as 10.6.
In the case of “AACACTTTAATTTATGCACACATATGGAACAACAGC [CACACA_site8241]”, the “gcPBM binding intensity (ln)” value is reported as 10.2.
With “ACGGACAATACGGAAACACACAAGTTATTTTATCAT [CACACA_site7310]” the “gcPBM binding intensity (ln)” value was 6.21.
For “TTTTATTTTTTATTTGCACACAATATGTAAAAAAAT [CACACA_site2927]”, the “gcPBM binding intensity (ln)” value was 10.6.
For “ACCCTCATATTATAGACACACACAAAAAAAATAAAA [CACACA_site7941]”, the “gcPBM binding intensity (ln)” value was 6.66.
“GTTAACAAATAATGCACACAAATGGATAAAATTATA [CACACA_site3725]” was tested, and the “gcPBM binding intensity (ln)” value was 9.97.
“TATTATTGTCTTTCAAAAAAAAAAAAAAAAAAAAAA [CACACA_negctrl_site1242]” was tested, and the “gcPBM binding intensity (ln)” value was 6.11.
For “ATGACTCTCAAGTTTGCACACATTTATATTTTTTAA [CACACA_site2605]”, the “gcPBM binding intensity (ln)” value was 10.5.
“ATTTATATTATAATATGTACACAAAAAAAATTAGGA [XGTACX_site565]” was tested, and the “gcPBM binding intensity (ln)” value was 6.91.
“TATATATATATGTGTACACAAAAAATATTATATTAT [CACACA_site5505]” was tested, and the “gcPBM binding intensity (ln)” value was 8.81.
“GACAAATAATAAAAGGTGCATTATACTTAACAAAAA [GTGCAC_site9624]” was tested, and the “gcPBM binding intensity (ln)” value was 9.69.
With “AAAAAAAAAAAAAACACACACATATAATATATTTAA [CACACA_site1337]” the “gcPBM binding intensity (ln)” value was 6.35.
For “ATATATATATATATTACACACATGTGCAATTAAAAT [CACACA_site1778]”, the “gcPBM binding intensity (ln)” value was 10.7.
For “TATTTTGTATTCATTTGTCACATATAATAGATAGGA [TGCATGCA_negctrl_site9]”, the “gcPBM binding intensity (ln)” value was 6.82.
In the case of “CACTTCATAAAAATTGCACACATATAATAATGTACA [CACACA_site8692]”, the “gcPBM binding intensity (ln)” value is reported as 10.1.
“ATATATATATATAAATGTACATTTTTCAATAGTTTT [XGTACX_site7449]” was tested, and the “gcPBM binding intensity (ln)” value was 8.98.
